In article PMC5700166:
Residue numbers refer to the chain shown, from its start.

Assays:
Assay in all cases: protein-binding microarray (PBM); PBM: ~300 nM protein, 6 mM HEPES pH 7.8, 80 mM KCl, 0.5 mM EDTA, 0.5 mM EGTA, 6% glycerol, 35 ng/ul poly-dIdC, 1% milk, 1 h, room temperature; Ap Aiptasia and Nv Nematostella (sea anemones) / Co Capsaspora / Aq Amphimedon (sponge) / Dm Drosophila / Hu human; RHD is the Rel homology domain; high values mean tight binding
Details in all cases: dsDNA, one strand shown
[1] = target: T1, GST-Ap-NF-kB RHD (Exaiptasia pallida (Aiptasia), UniProt A0A913YAJ5 2-422)
T1 sequence: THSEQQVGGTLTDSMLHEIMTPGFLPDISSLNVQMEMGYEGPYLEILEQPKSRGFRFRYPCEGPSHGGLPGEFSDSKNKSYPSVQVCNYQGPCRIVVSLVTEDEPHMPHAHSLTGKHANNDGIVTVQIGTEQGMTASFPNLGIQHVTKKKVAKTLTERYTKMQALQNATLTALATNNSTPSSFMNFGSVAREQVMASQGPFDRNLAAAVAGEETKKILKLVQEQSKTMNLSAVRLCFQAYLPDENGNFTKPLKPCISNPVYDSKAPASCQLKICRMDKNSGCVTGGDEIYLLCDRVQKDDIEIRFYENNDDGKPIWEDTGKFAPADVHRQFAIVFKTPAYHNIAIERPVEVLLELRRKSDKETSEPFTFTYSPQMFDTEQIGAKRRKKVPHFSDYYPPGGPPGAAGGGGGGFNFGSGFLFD

[2] = target: T2, GST-Nv-NF-kB (Cys allele) (Nematostella vectensis, UniProt E5G601 2-411)
T2 sequence: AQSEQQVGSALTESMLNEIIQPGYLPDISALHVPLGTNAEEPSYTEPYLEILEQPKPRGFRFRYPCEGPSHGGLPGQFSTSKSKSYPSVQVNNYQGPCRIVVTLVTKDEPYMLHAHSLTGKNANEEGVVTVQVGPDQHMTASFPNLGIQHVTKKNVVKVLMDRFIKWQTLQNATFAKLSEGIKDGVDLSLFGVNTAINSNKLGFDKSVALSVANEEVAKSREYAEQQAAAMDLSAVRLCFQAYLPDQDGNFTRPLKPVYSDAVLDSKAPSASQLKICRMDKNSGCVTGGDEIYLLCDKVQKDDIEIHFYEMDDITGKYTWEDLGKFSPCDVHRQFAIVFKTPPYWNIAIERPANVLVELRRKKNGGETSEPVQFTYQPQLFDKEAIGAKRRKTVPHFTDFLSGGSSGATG

[3] = target: T3, GST-Nv-NF-kB (Ser allele) (Nematostella vectensis, UniProt A7UNT2 2-411)
T3 sequence: T2 sequence with Q21R, C66S, S207N, E215Q, V217A, E225K, A268E, D399E

[4] = target: T4, GST-Co-NF-kB (Capsaspora owczarzaki, UniProt F1ARL5 200-546)
T4 sequence: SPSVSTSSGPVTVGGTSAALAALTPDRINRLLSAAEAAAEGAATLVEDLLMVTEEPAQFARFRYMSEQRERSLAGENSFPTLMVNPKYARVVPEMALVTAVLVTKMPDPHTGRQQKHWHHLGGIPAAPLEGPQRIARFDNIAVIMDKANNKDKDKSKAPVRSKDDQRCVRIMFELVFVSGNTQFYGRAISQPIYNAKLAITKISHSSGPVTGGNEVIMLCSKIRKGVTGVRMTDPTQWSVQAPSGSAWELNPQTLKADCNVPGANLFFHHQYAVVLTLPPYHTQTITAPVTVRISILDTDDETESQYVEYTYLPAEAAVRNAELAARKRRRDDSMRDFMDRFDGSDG

[5] = target: T5, GST-Dm-Relish (Drosophila melanogaster, UniProt Q94527 99-473)
T5 sequence: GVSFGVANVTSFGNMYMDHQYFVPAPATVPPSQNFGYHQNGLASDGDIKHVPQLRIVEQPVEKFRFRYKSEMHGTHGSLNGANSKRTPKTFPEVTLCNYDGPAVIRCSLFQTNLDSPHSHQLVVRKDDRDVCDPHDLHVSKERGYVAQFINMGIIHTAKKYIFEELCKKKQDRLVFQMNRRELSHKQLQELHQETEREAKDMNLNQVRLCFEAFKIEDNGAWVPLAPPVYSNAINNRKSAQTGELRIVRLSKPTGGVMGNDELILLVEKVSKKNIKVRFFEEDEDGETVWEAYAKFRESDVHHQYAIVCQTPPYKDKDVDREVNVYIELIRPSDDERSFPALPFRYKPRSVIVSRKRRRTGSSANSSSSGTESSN

[6] = target: T6, GST-Aq-NF-kB (Amphimedon queenslandica, UniProt A9Y5G7 2-389)
T6 sequence: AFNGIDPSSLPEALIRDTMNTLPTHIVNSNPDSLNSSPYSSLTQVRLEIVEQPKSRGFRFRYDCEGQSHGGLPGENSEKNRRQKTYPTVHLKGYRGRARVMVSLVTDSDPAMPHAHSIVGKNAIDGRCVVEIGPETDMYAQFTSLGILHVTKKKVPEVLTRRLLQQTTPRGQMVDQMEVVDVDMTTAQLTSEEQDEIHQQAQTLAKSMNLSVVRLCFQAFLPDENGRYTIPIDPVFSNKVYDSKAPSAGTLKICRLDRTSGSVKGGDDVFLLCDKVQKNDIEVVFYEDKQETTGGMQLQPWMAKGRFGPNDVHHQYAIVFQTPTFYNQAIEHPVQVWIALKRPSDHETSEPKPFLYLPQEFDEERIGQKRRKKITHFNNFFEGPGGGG

[7] = target: GST-Hu-p50 (Homo sapiens, UniProt P19838 7-356)
GST-Hu-p50, sequence (P19838 7-356): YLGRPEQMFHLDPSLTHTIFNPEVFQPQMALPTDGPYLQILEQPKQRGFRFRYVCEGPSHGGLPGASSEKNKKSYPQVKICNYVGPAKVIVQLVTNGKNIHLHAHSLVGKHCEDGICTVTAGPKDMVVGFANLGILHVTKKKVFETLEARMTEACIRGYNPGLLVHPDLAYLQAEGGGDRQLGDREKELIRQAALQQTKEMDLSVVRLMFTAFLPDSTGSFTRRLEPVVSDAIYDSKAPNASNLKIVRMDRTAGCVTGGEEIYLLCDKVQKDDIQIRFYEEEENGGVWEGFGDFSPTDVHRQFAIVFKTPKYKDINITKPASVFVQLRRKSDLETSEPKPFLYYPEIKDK

Q: What does the source list for “CCGATTAACATCAGGGGAAAAAATGATGTTAATCGGGTCTTGATTCGCTTGACGCTGCTG”?
A: binding signal [1]: 6.24 z-score; binding signal [2]: 8.26 z-score; binding signal [3]: 10.4 z-score; binding signal [4]: 11.1 z-score; binding signal [5]: 4.87 z-score; binding signal [6]: 6.42 z-score; binding signal [7]: 6.22 z-score

Q: Which binding signal [1] does the source give for “CCGATTAACATCAGGGGGGTAACTGATGTTAATCGGGTCTTGATTCGCTTGACGCTGCTG” here?
A: Its binding signal is 5.83 z-score.

Q: What about the binding signal [2] of the same sequence?
A: Its binding signal is 4.16 z-score.

Q: What about the binding signal [3] of the same sequence?
A: Its binding signal is 4.34 z-score.

Q: And the binding signal [4]?
A: The binding signal was 6.37 z-score.

Q: And the binding signal [5]?
A: Its binding signal is 4.31 z-score.

Q: And the binding signal [6]?
A: The binding signal was 4.37 z-score.

Q: And the binding signal [7]?
A: Its binding signal is 4.07 z-score.

Q: Which binding signal [1] does the source give for “CCGATTAACATCAAGAGATTCCCTGATGTTAATCGGGTCTTGATTCGCTTGACGCTGCTG” here?
A: Its binding signal is 3.17 z-score.

Q: And the binding signal [2]?
A: Its binding signal is 3.88 z-score.

Q: What about the binding signal [3] of the same sequence?
A: Its binding signal is 3.73 z-score.

Q: What about the binding signal [4] of the same sequence?
A: Its binding signal is 2.46 z-score.

Q: What about the binding signal [5] of the same sequence?
A: Its binding signal is 2.38 z-score.

Q: What about the binding signal [6] of the same sequence?
A: The binding signal was 4.06 z-score.

Q: And the binding signal [7]?
A: Its binding signal is 2.78 z-score.

Q: What does the source list for “CCGATTAACATCAGGGGGAAGTATGATGTTAATCGGGTCTTGATTCGCTTGACGCTGCTG”?
A: binding signal [1]: 5.44 z-score; binding signal [2]: 6.23 z-score; binding signal [3]: 7.96 z-score; binding signal [4]: 8.17 z-score; binding signal [5]: 5.72 z-score; binding signal [6]: 5.16 z-score; binding signal [7]: 5.57 z-score

Q: Which binding signal [1] does the source give for “CCGATTAACATCAGGGAAAATACTGATGTTAATCGGGTCTTGATTCGCTTGACGCTGCTG” here?
A: The binding signal was 3.76 z-score.

Q: And the binding signal [2]?
A: The binding signal was 6.09 z-score.

Q: And the binding signal [3]?
A: The binding signal was 6.82 z-score.

Q: What about the binding signal [4] of the same sequence?
A: Its binding signal is 4.49 z-score.

Q: And the binding signal [5]?
A: The binding signal was 4.93 z-score.

Q: And the binding signal [6]?
A: The binding signal was 5.71 z-score.

Q: And the binding signal [7]?
A: The binding signal was 4.76 z-score.

Q: Which results are given for “CCGATTAACATCAAGGGGGTTTATGATGTTAATCGGGTCTTGATTCGCTTGACGCTGCTG”?
A: binding signal [1]: 7.31 z-score; binding signal [2]: 6.46 z-score; binding signal [3]: 7.73 z-score; binding signal [4]: 2.54 z-score; binding signal [5]: 8.75 z-score; binding signal [6]: 6.24 z-score; binding signal [7]: 7.21 z-score

Q: Which binding signal [1] does the source give for “CCGATTAACATCAAGGGGAAAACTGATGTTAATCGGGTCTTGATTCGCTTGACGCTGCTG” here?
A: The binding signal was 7.51 z-score.

Q: And the binding signal [2]?
A: The binding signal was 8.85 z-score.

Q: And the binding signal [3]?
A: Its binding signal is 11 z-score.

Q: What about the binding signal [4] of the same sequence?
A: Its binding signal is 8 z-score.

Q: What about the binding signal [5] of the same sequence?
A: The binding signal was 5.32 z-score.

Q: And the binding signal [6]?
A: Its binding signal is 6.55 z-score.

Q: And the binding signal [7]?
A: The binding signal was 6.9 z-score.

Q: What does the source list for “CCGATTAACATCACGGTATTCCCTGATGTTAATCGGGTCTTGATTCGCTTGACGCTGCTG”?
A: binding signal [1]: 4.35 z-score; binding signal [2]: 3.63 z-score; binding signal [3]: 3.91 z-score; binding signal [4]: 3.34 z-score; binding signal [5]: 6.53 z-score; binding signal [6]: 6 z-score; binding signal [7]: 1.52 z-score

Q: “CCGATTAACATCAGGGGGTTCTATGATGTTAATCGGGTCTTGATTCGCTTGACGCTGCTG” was tested. Which binding signal [1] did it give?
A: The binding signal was 7.12 z-score.

Q: What about the binding signal [2] of the same sequence?
A: Its binding signal is 5.57 z-score.

Q: What about the binding signal [3] of the same sequence?
A: The binding signal was 6.75 z-score.

Q: And the binding signal [4]?
A: Its binding signal is 2.36 z-score.

Q: And the binding signal [5]?
A: The binding signal was 6.97 z-score.

Q: And the binding signal [6]?
A: The binding signal was 5.33 z-score.

Q: What about the binding signal [7] of the same sequence?
A: Its binding signal is 5.89 z-score.
